Reference: PubChem BioAssay (Tox21)
Records with an inconclusive call do not appear. Entries that show only a call come without a potency. Calls of active or inactive are those of the source. Unless noted, the call rests on the fitted dose curve.

How the values were obtained:
[1] = qHTS assay to identify small molecule agonists of the androgen receptor (AR) signaling pathway in the presence of an antagonist - cell viability counter screen (AID 1259379; active means well fitted curve in the direction sought with a large enough effect in the repeat runs; an effect the other way counts as inactive or inconclusive;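 further: MDA-kb2 human breast cancer cells carrying an MMTV luciferase reporter; series mostly up to about 92 µM; nearly all actives have a fitted effect of over 25% in size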)
Procedure, shortened: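 Nilutamide-containing (3.0uM final) MDA-kb2 cultures, 3,000 cells/well, were treated with compounds across 15 concentrations. After 16 hr at 37C with no CO2, cell viability was determined by CellTiter-Fluor fluorescence in the luciferase assay wells.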

[2] = qHTS assay to identify small molecule agonists of the estrogen receptor beta (ER-beta) signaling pathway - cell viability counter screen (AID 1259380; active means well fitted curve in the direction sought with a large enough effect in the repeat runs; an effect the other way counts as inactive or inconclusive; further: nearly all actives have a fitted effect of over 30% in size)
Procedure, shortened: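 Steps: plate ER-beta-UAS-bla HEK293T cells, rest 6 hr; add compounds in DMSO; incubate 16 hr at 37C, 5% CO2; add FRET substrate 2 hr; add CellTiter-Glo, wait 30 min at room temperature; read luminescence.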

[3] = biological target: Androgen receptor (Homo sapiens) (UniProt P10275); assay: qHTS assay to identify small molecule agonists of the androgen receptor (AR) signaling pathway in the presence of an antagonist (AID 1259381); further: nearly all actives have a fitted effect of over 15% in size; further: potency means the concentration at half of the fitted maximal effect
Procedure, shortened: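 Reporter-gene luminescence from MDA-kb2 cells exposed 16hr at 37C (0% CO2) to 15-point compound titrations with 3.0uM final nilutamide as AR antagonist.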

[4] = qHTS assay to identify small molecule antagonists of the estrogen receptor beta (ER-beta) signaling pathway - cell viability counter screen (AID 1259382; active means well fitted curve in the direction sought with a large enough effect in the repeat runs; an effect the other way counts as inactive or inconclusive; further: series mostly up to about 92 µM; nearly all actives have a fitted effect of over 55% in size)
Procedure, shortened: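 Viability is scored by CellTiter-Glo luminescence (30 min, room temperature) in ER-beta-UAS-bla HEK293T wells already read for reporter fluorescence. Compound exposure lasts 16 hr at 37C alongside 1nM 17-beta-estradiol in charcoal-stripped serum medium.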

[5] = qHTS assay to identify small molecule agonists or antagonists of the thyroid stimulating hormone receptor (TSHR) signaling pathway - wild type cell line counter screen (AID 1259384)
Procedure, shortened: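 Wild-type Hek293 cells, 800/well, 18 h at 37C, then compound with Ro20-1724 for 30 min RT. cAMP by HTRF (cAMP-d2/anti-cAMP cryptate), 1 h RT, fluorescence read. 15 concentrations, triplicates.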

[6] = biological target: Thyrotropin receptor (Homo sapiens) (UniProt P16473); assay: qHTS assay to identify small molecule antagonists of the thyroid stimulating hormone receptor (TSHR) signaling pathway (AID 1259385); further: nearly all actives have a fitted effect of over 20% in size
Procedure, shortened: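 TSHR-HEK293 cells (800/well) plated 18 h, then compounds with Ro20-1724 and TSH at 1.5 ng/mL final, 30 min at room temperature. cAMP quantified by HTRF (cAMP-d2/anti-cAMP-cryptate, 1 h); 15 concentrations in triplicate.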

[7] = qHTS assay to identify small molecule agonists of the estrogen receptor alpha (ER-alpha) signaling pathway in the presence of an antagonist - cell viability counter screen (AID 1259386; active means well fitted curve in the direction sought with a large enough effect in the repeat runs; an effect the other way counts as inactive or inconclusive;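 further: series mostly up to about 92 µM; cells exposed to compounds for 22 h at 37 °C before the viability read; nearly all actives have a fitted effect of over 30% in size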)
Procedure, shortened: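 In this counter screen, compound effects on VM7Luc4E2 viability were tested in the presence of the antagonist ICI-182,780 at 10.0nM final. Compounds were dosed at 15 concentrations, exposure lasted 22hr, and the CellTiter-Fluor signal was read.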

[8] = biological target: Progesterone receptor (Homo sapiens) (UniProt P06401); assay: qHTS assay to identify small molecule agonists of the progesterone receptor (PR) signaling pathway (AID 1346784); further: nearly all actives have a fitted effect of over 30% in size
Procedure, shortened: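 PR-UAS-bla HEK 293T cells (beta-lactamase reporter under UAS) in 2% charcoal-stripped FBS, dosed with 23 nL compound after 6 hr, incubated 16hr at 37C. LiveBLAzer B/G FRET substrate added, fluorescence read after 2 hours.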

[9] = biological target: Estrogen receptor beta (Homo sapiens) (UniProt Q92731); assay: qHTS assay to identify small molecule antagonists of the estrogen receptor beta (ER-beta) signaling pathway (AID 1259378; active means well fitted inhibition curve with a large enough effect in the signal ratio in the repeat runs, not every such curve was filed as active; the % refers to the signal ratio)
Procedure, shortened: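 ER-beta-UAS-bla HEK293T cells in 2% charcoal-stripped FBS medium treated with compound plus 1nM final 17-beta-estradiol for 16 hr at 37C. Beta-lactamase reporter read by FRET substrate fluorescence after 2 hours at room temperature.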

[10] = biological target: Estrogen receptor (Homo sapiens) (UniProt P03372); assay: qHTS assay to identify small molecule agonists of the estrogen receptor alpha (ER-alpha) signaling pathway in the presence of an antagonist (AID 1259383); further: top concentration of the series differs between compounds; nearly all actives have a fitted effect of over 15% in size
Procedure, shortened: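 Readout was ERE-driven luciferase luminescence in VM7Luc4E2 cells, which express full-length ER-alpha endogenously. Compounds were tested at 15 concentrations for 22hr alongside 10.0nM ICI-182,780 (final concentration).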

Chain of Thyrotropin receptor (Homo sapiens) (P16473 whole entry, looked up): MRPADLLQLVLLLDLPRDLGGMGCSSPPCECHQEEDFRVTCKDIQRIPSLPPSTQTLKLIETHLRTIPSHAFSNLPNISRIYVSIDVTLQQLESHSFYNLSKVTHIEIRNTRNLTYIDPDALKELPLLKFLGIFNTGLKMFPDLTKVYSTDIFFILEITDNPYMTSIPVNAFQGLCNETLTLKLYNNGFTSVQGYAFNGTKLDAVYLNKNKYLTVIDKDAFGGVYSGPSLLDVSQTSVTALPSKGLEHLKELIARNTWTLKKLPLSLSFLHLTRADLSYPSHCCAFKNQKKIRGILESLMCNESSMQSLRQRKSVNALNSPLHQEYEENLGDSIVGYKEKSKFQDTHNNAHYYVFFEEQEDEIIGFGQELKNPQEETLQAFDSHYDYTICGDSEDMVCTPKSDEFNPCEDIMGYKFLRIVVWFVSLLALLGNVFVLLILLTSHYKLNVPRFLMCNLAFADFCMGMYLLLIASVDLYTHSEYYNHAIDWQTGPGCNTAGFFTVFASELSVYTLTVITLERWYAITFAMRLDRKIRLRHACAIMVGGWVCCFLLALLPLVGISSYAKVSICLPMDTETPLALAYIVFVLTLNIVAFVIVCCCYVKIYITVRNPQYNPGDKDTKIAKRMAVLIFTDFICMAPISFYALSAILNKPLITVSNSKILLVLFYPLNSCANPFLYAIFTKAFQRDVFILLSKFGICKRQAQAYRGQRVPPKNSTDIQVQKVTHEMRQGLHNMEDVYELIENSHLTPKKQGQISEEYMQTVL
Chain of Estrogen receptor (Homo sapiens) (P03372 whole entry, looked up): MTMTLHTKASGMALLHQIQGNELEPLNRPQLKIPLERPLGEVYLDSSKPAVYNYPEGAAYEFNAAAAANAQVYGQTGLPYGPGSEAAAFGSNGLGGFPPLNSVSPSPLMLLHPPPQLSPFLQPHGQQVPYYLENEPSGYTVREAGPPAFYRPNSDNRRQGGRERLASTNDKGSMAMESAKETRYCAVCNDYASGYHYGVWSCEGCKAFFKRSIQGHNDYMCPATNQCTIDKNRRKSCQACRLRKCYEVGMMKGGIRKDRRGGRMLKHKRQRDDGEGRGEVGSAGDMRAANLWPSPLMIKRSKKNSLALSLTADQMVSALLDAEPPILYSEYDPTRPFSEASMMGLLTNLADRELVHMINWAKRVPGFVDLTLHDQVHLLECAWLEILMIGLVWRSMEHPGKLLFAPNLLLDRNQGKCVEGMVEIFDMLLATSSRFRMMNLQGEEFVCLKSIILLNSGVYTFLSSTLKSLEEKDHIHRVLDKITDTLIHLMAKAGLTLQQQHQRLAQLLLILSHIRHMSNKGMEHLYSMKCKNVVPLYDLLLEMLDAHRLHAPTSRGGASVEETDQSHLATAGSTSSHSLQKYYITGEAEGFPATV
Chain of Estrogen receptor beta (Homo sapiens) (Q92731 whole entry, looked up): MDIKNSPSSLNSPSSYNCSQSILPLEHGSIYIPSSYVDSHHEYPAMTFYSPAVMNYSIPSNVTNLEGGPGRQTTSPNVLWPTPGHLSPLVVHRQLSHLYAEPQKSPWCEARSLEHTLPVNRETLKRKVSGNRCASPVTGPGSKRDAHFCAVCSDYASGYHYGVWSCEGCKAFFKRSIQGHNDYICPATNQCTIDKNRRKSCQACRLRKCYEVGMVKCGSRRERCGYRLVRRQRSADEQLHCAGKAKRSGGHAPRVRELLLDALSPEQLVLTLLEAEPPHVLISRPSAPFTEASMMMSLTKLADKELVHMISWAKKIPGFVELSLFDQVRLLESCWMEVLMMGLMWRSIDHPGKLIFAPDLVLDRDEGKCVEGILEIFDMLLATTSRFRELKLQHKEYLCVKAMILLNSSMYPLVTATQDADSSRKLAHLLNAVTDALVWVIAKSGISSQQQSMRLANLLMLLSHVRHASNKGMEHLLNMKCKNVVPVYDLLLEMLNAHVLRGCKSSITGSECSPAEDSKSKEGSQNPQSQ
Chain of Progesterone receptor (Homo sapiens) (P06401 whole entry, looked up): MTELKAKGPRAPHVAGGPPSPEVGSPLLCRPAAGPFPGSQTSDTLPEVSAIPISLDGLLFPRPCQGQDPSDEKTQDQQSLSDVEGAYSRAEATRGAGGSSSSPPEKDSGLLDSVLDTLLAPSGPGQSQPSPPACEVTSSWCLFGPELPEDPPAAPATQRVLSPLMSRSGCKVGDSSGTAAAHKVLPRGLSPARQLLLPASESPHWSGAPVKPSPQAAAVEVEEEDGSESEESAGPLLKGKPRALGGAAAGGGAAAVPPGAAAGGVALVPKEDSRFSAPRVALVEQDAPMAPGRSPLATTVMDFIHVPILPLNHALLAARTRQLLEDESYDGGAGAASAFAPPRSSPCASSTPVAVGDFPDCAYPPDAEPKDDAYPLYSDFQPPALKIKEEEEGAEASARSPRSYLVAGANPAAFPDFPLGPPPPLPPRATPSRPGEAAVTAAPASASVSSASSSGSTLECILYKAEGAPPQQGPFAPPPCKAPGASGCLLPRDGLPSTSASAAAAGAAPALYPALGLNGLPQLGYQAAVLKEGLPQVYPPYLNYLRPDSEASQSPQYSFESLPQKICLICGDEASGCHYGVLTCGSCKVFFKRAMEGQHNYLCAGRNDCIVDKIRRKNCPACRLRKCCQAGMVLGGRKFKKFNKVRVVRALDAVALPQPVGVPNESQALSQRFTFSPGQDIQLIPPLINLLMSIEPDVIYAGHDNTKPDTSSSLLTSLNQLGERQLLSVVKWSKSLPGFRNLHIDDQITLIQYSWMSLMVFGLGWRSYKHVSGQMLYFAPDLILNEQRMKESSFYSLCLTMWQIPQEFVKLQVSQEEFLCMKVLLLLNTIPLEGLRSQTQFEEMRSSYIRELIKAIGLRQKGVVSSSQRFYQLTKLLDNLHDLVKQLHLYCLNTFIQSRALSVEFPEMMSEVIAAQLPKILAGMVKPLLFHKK
Chain of Androgen receptor (Homo sapiens) (P10275 whole entry, looked up): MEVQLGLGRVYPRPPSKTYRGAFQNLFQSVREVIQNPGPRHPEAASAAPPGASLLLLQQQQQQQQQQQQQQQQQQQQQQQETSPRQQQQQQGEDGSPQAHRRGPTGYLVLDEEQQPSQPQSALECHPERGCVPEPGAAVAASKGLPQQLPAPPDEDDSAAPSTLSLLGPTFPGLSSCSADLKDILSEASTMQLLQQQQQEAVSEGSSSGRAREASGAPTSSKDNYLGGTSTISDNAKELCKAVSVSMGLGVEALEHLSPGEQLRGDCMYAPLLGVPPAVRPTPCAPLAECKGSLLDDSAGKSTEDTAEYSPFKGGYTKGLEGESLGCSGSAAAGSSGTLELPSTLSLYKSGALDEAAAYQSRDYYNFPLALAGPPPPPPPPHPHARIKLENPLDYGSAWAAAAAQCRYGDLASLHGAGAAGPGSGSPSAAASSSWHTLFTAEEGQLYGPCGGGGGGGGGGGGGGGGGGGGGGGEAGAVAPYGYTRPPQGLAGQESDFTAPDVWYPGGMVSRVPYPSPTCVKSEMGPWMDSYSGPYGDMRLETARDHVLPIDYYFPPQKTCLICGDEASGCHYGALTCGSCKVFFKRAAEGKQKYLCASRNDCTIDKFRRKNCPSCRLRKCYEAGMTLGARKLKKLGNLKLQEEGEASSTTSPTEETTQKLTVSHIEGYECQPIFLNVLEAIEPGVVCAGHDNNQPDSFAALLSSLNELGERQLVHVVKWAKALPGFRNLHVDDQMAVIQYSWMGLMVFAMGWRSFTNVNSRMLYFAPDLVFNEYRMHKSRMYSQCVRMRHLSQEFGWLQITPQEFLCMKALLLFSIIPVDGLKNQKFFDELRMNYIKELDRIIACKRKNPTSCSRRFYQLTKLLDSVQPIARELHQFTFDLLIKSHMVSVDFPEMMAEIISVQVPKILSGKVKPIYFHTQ

CNC(=O)[C@H]1O[C@@H](n2cnc3c(NCc4cc(Cl)ccc4OCc4cc(C)no4)ncnc32)[C@H](O)[C@@H]1N
Potency [1]: inactive
Potency [2]: inactive
Potency [3]: inactive
outcome [4]: inactive
outcome [5]: inactive
outcome [6]: inactive
Potency [7]: inactive
Potency [8]: inactive

COc1cc2c(cc1OC)C(=O)CC2
Potency [1]: inactive
Potency [2]: inactive
Potency [3]: inactive
outcome [4]: inactive
outcome [5]: inactive
outcome [6]: inactive
Potency [7]: inactive
Potency [8]: inactive

COc1ccc(C2CNC(=O)C2)cc1OC1CCCC1 (stereo not drawn)
outcome [9]: inactive
Potency [1]: inactive
Potency [2]: inactive
outcome [5]: inactive
outcome [6]: inactive
Potency [7]: inactive
Potency [8]: inactive

Cc1[nH]cnc1-c1ccc(Cl)cc1
Potency [1]: inactive
Potency [2]: inactive
Potency [3]: inactive
outcome [4]: inactive
outcome [10]: inactive
outcome [5]: inactive
outcome [6]: inactive
Potency [7]: inactive
Potency [8]: inactive

O=C(O)c1cc(Cl)cc([N+](=O)[O-])c1Cl
Potency [1]: inactive
Potency [2]: inactive
Potency [3]: inactive
outcome [4]: inactive
outcome [10]: inactive
outcome [5]: inactive
outcome [6]: inactive
Potency [7]: inactive
Potency [8]: inactive

O=C(OCC(COC(=O)c1cccnc1)(COC(=O)c1cccnc1)COC(=O)c1cccnc1)c1cccnc1
Potency [1]: inactive
Potency [2]: inactive
Potency [3]: inactive
outcome [4]: inactive
outcome [10]: inactive
outcome [5]: inactive
Potency [7]: inactive
Potency [8]: inactive

O=C(/N=N/C(=O)OCc1ccccc1)OCc1ccccc1
outcome [9]: inactive
Potency [1]: inactive
outcome [4]: inactive
outcome [10]: inactive
outcome [5]: inactive
outcome [6]: inactive
Potency [7]: inactive
Potency [8]: inactive

CC(C(=O)O)c1ccc2c(c1)CC(=O)c1ccccc1S2 (stereo not drawn)
Potency [1]: inactive
Potency [2]: inactive
Potency [3]: inactive
outcome [4]: inactive
outcome [10]: inactive
outcome [5]: inactive
Potency [7]: inactive
Potency [8]: inactive

Cc1ccccc1C(=O)Nc1ccc(C(=O)N2CCCC(N(C)C)c3ccccc32)cc1 (stereo not drawn)
outcome [9]: inactive
Potency [1]: inactive
outcome [4]: inactive
outcome [5]: inactive
Potency [7]: inactive
Potency [8]: inactive

CCOC(=O)c1ncn2c1CN(C)C(=O)c1cc(F)ccc1-2
Potency [1]: inactive
Potency [2]: inactive
Potency [3]: inactive
outcome [4]: inactive
outcome [5]: inactive
outcome [6]: inactive

CCN(C)C(=O)Oc1cccc([C@H](C)N(C)C)c1
Potency [1]: inactive
Potency [2]: inactive
Potency [3]: inactive
outcome [4]: inactive
outcome [10]: inactive
outcome [5]: inactive
outcome [6]: inactive
Potency [7]: inactive
Potency [8]: inactive

NC(CO)C(=O)NNCc1ccc(O)c(O)c1O (stereo not drawn)
Potency [1]: inactive
Potency [2]: inactive
Potency [3]: 13.3 µM (active)
outcome [4]: inactive
outcome [10]: inactive
outcome [5]: inactive

O=C(CCN1CCN(CCO)CC1)N1c2ccccc2Sc2ccc(C(F)(F)F)cc21
Potency [1]: inactive
Potency [2]: inactive
Potency [3]: inactive
outcome [4]: inactive
outcome [10]: inactive
outcome [5]: inactive
outcome [6]: inactive
Potency [7]: inactive
Potency [8]: inactive

CC(C)(C)c1nnc(NS(=O)(=O)c2ccc(N)cc2)s1
Potency [1]: inactive
Potency [2]: inactive
Potency [3]: inactive
outcome [4]: inactive
outcome [10]: inactive
outcome [5]: inactive
outcome [6]: inactive
Potency [7]: inactive
Potency [8]: inactive

CCCCNC1CC(C)(C)NC(C)(C)C1
outcome [9]: inactive
Potency [2]: inactive
outcome [10]: inactive
outcome [5]: inactive
outcome [6]: inactive
Potency [7]: inactive
Potency [8]: inactive

COc1ccc(-c2cc(=O)c3c(O)cc(O[C@@H]4O[C@H](CO[C@@H]5O[C@@H](C)[C@H](O)[C@@H](O)[C@H]5O)[C@@H](O)[C@H](O)[C@H]4O)cc3o2)cc1O
outcome [9]: inactive
Potency [1]: inactive
Potency [2]: inactive
outcome [10]: inactive
Potency [7]: inactive
Potency [8]: inactive

C#CC(C)N(C)C(=O)Nc1ccc(Cl)cc1 (stereo not drawn)
outcome [9]: inactive
Potency [1]: inactive
Potency [3]: inactive
Potency [7]: inactive
Potency [8]: inactive

COCCc1ccc(OCC2CO2)cc1 (stereo not drawn)
Potency [1]: inactive
Potency [2]: inactive
Potency [3]: inactive
outcome [4]: inactive
outcome [10]: inactive
outcome [5]: inactive
outcome [6]: inactive
Potency [7]: inactive
Potency [8]: inactive

COc1cc(NS(=O)(=O)c2ccc(N)cc2)nc(OC)n1
Potency [1]: inactive
Potency [2]: inactive
Potency [3]: inactive
outcome [4]: inactive
outcome [10]: inactive
Potency [7]: inactive
Potency [8]: inactive

CCCCCCOc1ccccc1C(N)=O
outcome [9]: inactive
Potency [2]: inactive
outcome [4]: inactive
outcome [10]: inactive
outcome [5]: inactive
outcome [6]: inactive
Potency [7]: inactive
Potency [8]: inactive

Cc1ccc2ccc(Cl)cc2n1
Potency [1]: inactive
Potency [2]: inactive
Potency [3]: inactive
outcome [4]: inactive
outcome [10]: inactive
outcome [5]: inactive
outcome [6]: inactive
Potency [7]: inactive
Potency [8]: inactive

C=C(C)C(=O)OCCOP(=O)(O)OCCOC(=O)C(=C)C
outcome [9]: inactive
Potency [1]: inactive
Potency [2]: inactive
outcome [10]: inactive
outcome [5]: inactive
Potency [7]: inactive
Potency [8]: inactive

Oc1ccccc1-c1nnco1
Potency [1]: inactive
Potency [2]: inactive
Potency [3]: inactive
outcome [4]: inactive
outcome [10]: inactive
outcome [5]: inactive
outcome [6]: inactive
Potency [7]: inactive
Potency [8]: inactive

O=C(O)c1ccc(Cl)cc1Cl
outcome [9]: inactive
Potency [1]: inactive
Potency [2]: inactive
outcome [10]: inactive
outcome [5]: inactive
outcome [6]: inactive
Potency [8]: inactive

O=S(=O)(O)c1cc(O)c2ccc(Nc3ccccc3)cc2c1
outcome [9]: inactive
Potency [1]: inactive
outcome [4]: inactive
outcome [10]: inactive
Potency [8]: inactive

CC(=O)NCc1c(I)c(NC(C)=O)c(I)c(C(=O)O)c1I
Potency [1]: inactive
Potency [2]: inactive
Potency [3]: inactive
outcome [4]: inactive
outcome [10]: inactive
outcome [5]: inactive
outcome [6]: inactive
Potency [7]: inactive
Potency [8]: inactive
